Test results from PubChem BioAssay.
Calls of active or inactive are those of the source. Unless noted, the rule behind the calls is not given here.

What was measured:
[1] = HepG2 liver cancer cell viability effects, profiling panel, resazurin fluorescence, 24 h, PK04 Diversity Set (AID 1172); conditions: higher = more signal
[2] = basal S. cerevisiae growth modulation, no modifier, primary screen, OD600, strain BY4716, 24 h, basal condition (AID 1173); conditions: OD600, 24 h, higher = more signal, called active from +8 up or from −8 down
[3] = MM1S myeloma cell viability, profiling panel, resazurin fluorescence, basal, 24 h, PK04 Diversity Set (AID 1174); conditions: higher = more signal, called active from +8 up or from −8 down;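 note: MM1S multiple myeloma cell line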
[4] = molecular target: Dihydroorotate dehydrogenase (quinone), mitochondrial (Plasmodium falciparum (isolate 3D7)) (UniProt Q08210); test: PfDHODH enzyme inhibitors, primary screen, biochemical, C-terminal His tag, absorbance 600 nm (AID 1175); conditions: DCIP absorbance 600 nm, higher = more signal, called active from +8 up or from −8 down;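 note: recombinant parasite enzyme with a five histidine tag at its C terminus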
Dihydroorotate dehydrogenase (quinone), mitochondrial (Plasmodium falciparum (isolate 3D7)), sequence (Q08210 whole entry, looked up): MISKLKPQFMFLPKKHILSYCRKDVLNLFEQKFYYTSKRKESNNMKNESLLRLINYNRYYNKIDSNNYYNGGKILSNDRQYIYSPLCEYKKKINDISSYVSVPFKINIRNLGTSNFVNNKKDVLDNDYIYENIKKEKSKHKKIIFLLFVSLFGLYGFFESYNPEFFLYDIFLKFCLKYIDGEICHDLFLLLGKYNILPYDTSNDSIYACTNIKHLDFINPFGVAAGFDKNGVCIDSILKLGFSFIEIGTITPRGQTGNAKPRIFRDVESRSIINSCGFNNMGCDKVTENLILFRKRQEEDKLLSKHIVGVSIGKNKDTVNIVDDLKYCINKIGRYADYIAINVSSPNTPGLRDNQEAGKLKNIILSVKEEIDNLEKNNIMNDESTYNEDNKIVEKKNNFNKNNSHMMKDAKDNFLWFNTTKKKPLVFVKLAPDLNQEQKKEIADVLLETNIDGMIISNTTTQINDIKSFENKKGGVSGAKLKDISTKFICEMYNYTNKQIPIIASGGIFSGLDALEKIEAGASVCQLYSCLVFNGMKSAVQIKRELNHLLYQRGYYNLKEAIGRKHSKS

[5] = P. aeruginosa biofilm formation inhibitors, primary screen, strain PAO1, LB-PBS medium, absorbance 600 nm (AID 1176); conditions: P. aeruginosa PAO1 growth/biofilm, A600, 12 h; higher = more signal
[6] = S. cerevisiae RM11-1a growth modifiers, primary screen, strain RM11-1a, OD600, basal, 24 h (AID 1177); conditions: OD600, 24 h, higher = more signal, called active from +8 up or from −8 down;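 note: cultures grown under basal conditions with no added stressor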
[7] = E. coli acrAB mutant growth effects, primary screen, E. coli filamentation inducers, strain DRC39, OD650, 24 h (AID 1178); conditions: higher = more signal, called active from +8 up or from −8 down;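 note: growth measured as culture turbidity by optical density at 650 nm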
[8] = E. coli acrAB mutant growth effects, primary screen, E. coli filamentation inducers, strain DRC39, OD650, 48 h (AID 1179);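 note: screen aims at cell division blockers that make cells filament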; conditions: E. coli DRC39 delta-acrAB growth, higher = more signal, called active from +8 up or from −8 down
[9] = RPMI8226 myeloma cell viability, profiling panel, resazurin fluorescence, basal, 24 h, PK04 Diversity Set (AID 1180); conditions: higher = more signal;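 note: RPMI8826 multiple myeloma cell line at 5000 cells per well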
[10] = molecular target: E3 ubiquitin-protein ligase XIAP (Homo sapiens) (UniProt P98170); test: XIAP binders, primary screen, biophysical, small-molecule microarray, fluorescence 635 nm (AID 1181); conditions: small-molecule microarray binding, higher = more signal;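 note: score merges 667 nm emission and signal to noise over triplicate slides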
E3 ubiquitin-protein ligase XIAP (Homo sapiens), sequence (P98170 whole entry, looked up): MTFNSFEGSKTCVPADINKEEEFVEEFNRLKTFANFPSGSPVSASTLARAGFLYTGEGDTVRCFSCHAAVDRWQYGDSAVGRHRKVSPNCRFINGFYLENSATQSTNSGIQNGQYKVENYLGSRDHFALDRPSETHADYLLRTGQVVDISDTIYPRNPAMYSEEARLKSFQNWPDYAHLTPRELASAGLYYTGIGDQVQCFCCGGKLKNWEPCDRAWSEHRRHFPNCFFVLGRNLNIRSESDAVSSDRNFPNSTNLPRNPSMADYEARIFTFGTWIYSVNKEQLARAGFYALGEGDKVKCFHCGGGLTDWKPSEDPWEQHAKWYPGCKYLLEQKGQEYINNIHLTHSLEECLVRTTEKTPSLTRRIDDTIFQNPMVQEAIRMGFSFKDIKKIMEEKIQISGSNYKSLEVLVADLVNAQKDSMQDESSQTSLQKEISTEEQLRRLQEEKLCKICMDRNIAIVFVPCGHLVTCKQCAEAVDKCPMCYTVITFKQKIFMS

[11] = test system: XIP peptide (Xip251-270) binding; test: small-molecule binders of XIP peptide, primary screen, biochemical, small-molecule microarray, fluorescence 635/667 nm, 0.1 µg/mL protein (AID 1182); conditions: fluorescent protein binding, 635 nm, higher = more signal, called active from +8 up or from −8 down
[12] = test system: XIP peptide (Xip251-270); test: small-molecule binders of XIP peptide, primary screen, biochemical, small-molecule microarray, fluorescence 635/667 nm, 0.5 µg/mL protein (AID 1183); conditions: small-molecule microarray binding, fluorescence 635 nm; higher = more signal
[13] = Plasmodium falciparum growth inhibition, primary screen, strain 3D7, DAPI fluorescence, 100 nL (AID 1184);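 note: parasites grown inside human red blood cells in medium with human serum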; conditions: P. falciparum 3D7 growth, 3 d, higher = more signal
[14] = molecular target: Homeobox protein Hox-A13 (Mus musculus) (UniProt Q62424); test: inhibitors of HoxA13-DNA binding, primary screen, biochemical, fluorescence polarization, labeled oligonucleotide (AID 1185); conditions: 15 min, higher = more signal, called active from +8 up or from −8 down
Homeobox protein Hox-A13 (Mus musculus), sequence (Q62424 whole entry, looked up): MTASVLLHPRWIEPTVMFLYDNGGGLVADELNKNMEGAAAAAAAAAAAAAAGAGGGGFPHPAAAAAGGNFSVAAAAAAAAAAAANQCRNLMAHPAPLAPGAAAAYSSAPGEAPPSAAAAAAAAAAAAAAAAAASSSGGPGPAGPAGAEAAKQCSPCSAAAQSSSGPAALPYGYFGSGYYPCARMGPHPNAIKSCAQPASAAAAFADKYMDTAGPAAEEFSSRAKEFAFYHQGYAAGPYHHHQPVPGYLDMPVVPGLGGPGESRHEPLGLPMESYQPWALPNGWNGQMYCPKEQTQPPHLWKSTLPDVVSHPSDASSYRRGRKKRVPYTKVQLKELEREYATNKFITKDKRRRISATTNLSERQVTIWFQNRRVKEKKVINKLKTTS

[15] = inhibitors of hydroxyurea-induced Chk1 phosphorylation, primary screen, imaging, HeLa, phospho-Chk1 antibody, percent positive cells (AID 1186); conditions: hydroxyurea-induced phospho-Chk1 immunofluorescence imaging, higher = more signal
[16] = inhibitors of hydroxyurea-induced Chk1 phosphorylation, primary screen, imaging, HeLa, phospho-Chk1 nuclear intensity (AID 1187); conditions: hydroxyurea-induced phospho-Chk1 immunofluorescence imaging, higher = more signal

Structure (SMILES) | z-score [1] | z-score [2] | z-score [3] | composite z-score [4] | z-score [5] | z-score [6] | z-score [7] | z-score [8] | z-score [9] | composite z-score [10] | composite z-score [11] | composite z-score [12] | z-score [13] | z-score [14] | z-score [15] | z-score [16]
CC(C)N1CC=CC23O[C@@H]4C=CCOC(=O)[C@@H]4[C@H]2C(=O)N(CCCO)[C@@H]3C1=O (stereo partly drawn) | -0.128 | -1.91 (inactive) | 1.34 (inactive) | -0.201 (inactive) | 0.248 (inactive) | -1.68 (inactive) | -0.135 (inactive) | 0.2 (inactive) | 0.939 | 0.29 | 0.816 (inactive) | 0.749 | -1.91 | -3.62 (inactive) | 0.762 (inactive) | 0.0478 (inactive)
COC(=O)[C@H](Cc1ccccc1)N1CC(/C=C/C2CC2)=C[C@H]1[C@H](O)Cc1ccccc1 | -0.57 | -2.67 (inactive) | -3.01 (inactive) | -0.258 (inactive) | 0.188 (inactive) | -0.55 (inactive) | -0.0993 (inactive) | -0.0274 (inactive) | -2.71 | -0.102 | 0.444 (inactive) | 0.337 | -1.65 | -5.54 (inactive) | -0.45 (inactive) | -0.749 (inactive)
CN(C)CCCCNC(=O)[C@@H]1C[C@@H]2C(=O)N[C@@H](Cc3ccccc3)C(=O)N2[C@@H]1c1cccc(OCCO)c1 | 0.225 | -0.957 (inactive) | 0.977 (inactive) | -2.56 (inactive) | 0.215 (inactive) | -3.29 (inactive) | 2.51 (inactive) | 2.13 (inactive) | 0.588 | 0.109 | 0.096 (inactive) | 0.762 | 0.0546 | -3.94 (inactive) | -1.08 (inactive) | -0.295 (inactive)
NC(=O)NCC#Cc1ccc2c(c1)[C@]1(C(=O)N2)[C@H](C(=O)O)[C@H]2C(=O)O[C@H](c3ccccc3)[C@H](c3ccccc3)N2[C@@H]1c1ccc(OCCO)cc1 | 0.626 | 0.0086 (inactive) | 0.557 (inactive) | -0.932 (inactive) | 0.545 (inactive) | -0.285 (inactive) | -0.0444 (inactive) | -0.721 (inactive) | 0.547 | 0.361 | -0.316 (inactive) | 0.419 | -0.46 | -6.34 (inactive) | 0.242 (inactive) | 0.615 (inactive)
CCOC(=O)[C@H]1[C@@H]2C(=O)N3CCC[C@H]3[C@H](O[Si](C(C)C)(C(C)C)C(C)C)[C@H]2C=C2CCN(S(=O)(=O)c3ccc(C)cc3)C[C@H]21 | -1.01 | 0.212 (inactive) | -1.84 (inactive) | -0.627 (inactive) | 0.318 (inactive) | -0.598 (inactive) | -0.146 (inactive) | -0.641 (inactive) | -3.37 | -0.148 | 0.0514 (inactive) | 0.589 | -2.23 | -4.48 (inactive) | 0.186 (inactive) | -0.0427 (inactive)
COc1cc2c(cc1OC)CN(C(=O)[C@@H]1[C@H]3C(=O)O[C@H](c4ccccc4)[C@H](c4ccccc4)N3[C@H](c3ccc(OCCO)cc3)[C@@]13C(=O)Nc1ccccc13)CC2 | -0.44 | 1.39 (inactive) | -1.54 (inactive) | -1.09 (inactive) | 3.15 (inactive) | 4.05 (inactive) | 0.144 (inactive) | 0.919 (inactive) | -0.0976 | -0.0763 | 0.675 (inactive) | 0.742 | -1.77 | -8.07 (active) | -0.118 (inactive) | -0.256 (inactive)
CCOC(=O)C[C@H]1[C@H](OC(=O)c2cc3ccccc3oc2=O)[C@@H](NC(=O)Cc2ccc(OC)cc2)c2cc(OCCCO)ccc2N1C(=O)c1ccc2ccccc2n1 | -0.604 | -1.05 (inactive) | -0.377 (inactive) | 0.0564 (inactive) | -0.234 (inactive) | -0.315 (inactive) | 0.928 (inactive) | 0.337 (inactive) | -0.0615 | -0.0414 | -0.426 (inactive) | 0.255 | -1.01 | -4.04 (inactive) | 0.134 (inactive) | 0.203 (inactive)
O=C(CS)NCCCCCNC(=O)[C@@H]1C[C@@H]2C(=O)N3CCC[C@H]3C(=O)N2[C@@H]1c1cccc(OCCO)c1 | -0.514 | 0.196 (inactive) | -0.374 (inactive) | -1.8 (inactive) | 0.711 (inactive) | 0.119 (inactive) | -0.277 (inactive) | -0.141 (inactive) | -0.664 | 0.122 | 2.29 (inactive) | 0.839 | 1.05 | -3.61 (inactive) | 1.25 (inactive) | 0.575 (inactive)
COc1cc2c(cc1O)C(C)N(Cc1ccc([N+](=O)[O-])o1)CC2 (stereo not drawn) | -0.11 | -0.942 (inactive) | -0.653 (inactive) | -0.749 (inactive) | -0.103 (inactive) | -0.74 (inactive) | -1.04 (inactive) | -0.679 (inactive) | -0.396 | -0.127 | 0.563 (inactive) | 0.962 | -1.2 | -6.22 (inactive) | 0.0111 (inactive) | 0.264 (inactive)
CC(=O)NCCCC[C@@H]1NC(=O)[C@H]2C[C@@H](C(=O)NCCCC[N+](C)(C)C)[C@@H](c3cccc(OCCO)c3)N2C1=O | -0.704 | 0.294 (inactive) | 0.785 (inactive) | -30.8 (active) | 0.45 (inactive) | -0.724 (inactive) | 0.417 (inactive) | -0.369 (inactive) | 0.228 | 0.0223 | 2.02 (inactive) | 0.823 | -0.207 | -1.96 (inactive) | 0.0751 (inactive) | 0.341 (inactive)
CN(C)CCCNC(=O)[C@@]1(C)c2ccccc2C(=O)N(Cc2ccccc2)[C@H]1c1ccc(CO)cc1 | -0.834 | 0.384 (inactive) | 0.367 (inactive) | -0.106 (inactive) | 0.683 (inactive) | 0.861 (inactive) | -0.147 (inactive) | -0.0983 (inactive) | 0.009 | 0.0155 | -0.328 (inactive) | -0.711 | -0.649 | -2.18 (inactive) | 0.559 (inactive) | 0.749 (inactive)
COc1ccc(CCNC(=O)[C@@H]2c3ccccc3C(=O)N(Cc3cc(C(F)(F)F)cc(C(F)(F)F)c3)[C@H]2c2ccc(CO)cc2)cc1 | 0.317 | -0.662 (inactive) | -0.295 (inactive) | -0.928 (inactive) | 0.279 (inactive) | 0.864 (inactive) | 0.619 (inactive) | 0.591 (inactive) | 0.451 | -0.213 | 0.381 (inactive) | 0.649 | -1.17 | -2.92 (inactive) | -0.198 (inactive) | 0.173 (inactive)
COCCOC(=O)N1C(=O)[C@@]2(c3cc(C#CCC(C(=O)OC)C(=O)OC)ccc31)[C@H](C(=O)N1CCc3cc(OC)c(OC)cc3C1)[C@H]1C(=O)O[C@H](c3ccccc3)[C@H](c3ccccc3)N1[C@@H]2c1ccc(OCCO)cc1 | -0.679 | 1.63 (inactive) | -0.348 (inactive) | -1.34 (inactive) | 2.39 (inactive) | 2.8 (inactive) | -0.132 (inactive) | 0.325 (inactive) | 0.847 | -0.332 | 0.655 (inactive) | 0.749 | -2.1 | 3.49 (inactive) | -0.0997 (inactive) | 0.159 (inactive)
C=CCOC(=O)[C@H]1[C@@H]2C(=O)O[C@@H](c3ccccc3)[C@@H](c3ccccc3)N2[C@@H](c2ccc(OCCOC(=O)[C@@H]3C[C@@H]4C(=O)N5CCC[C@H]5C(=O)N4[C@@H]3c3ccc(O)cc3)cc2)[C@]12C(=O)Nc1ccc(I)cc12 | -0.384 | 1.04 (inactive) | -0.996 (inactive) | -1.13 (inactive) | 3.91 (inactive) | 1.08 (inactive) | -0.102 (inactive) | 0.0802 (inactive) | -0.686 | -0.083 | 0.773 (inactive) | 0.787 | -1.64 | 2.54 (inactive) | 0.651 (inactive) | 0.571 (inactive)
C[N+](C)(C)CCCCCCNC(=O)[C@H]1C[C@H]2C(=O)NCC(=O)N2[C@H]1c1ccc(O)cc1 | 0.767 | -0.275 (inactive) | -0.301 (inactive) | -0.435 (inactive) | 0.823 (inactive) | 0.0387 (inactive) | -0.298 (inactive) | -0.785 (inactive) | -0.116 | 0.175 | 0.537 (inactive) | 0.815 | 0.089 | -2.39 (inactive) | -0.458 (inactive) | -0.132 (inactive)
CCOc1cc(C(O)C2C=CC3C(=O)N(C)C(=O)C3N2Nc2ccccc2)ccc1O (stereo not drawn) | -0.687 | 1.11 (inactive) | -0.328 (inactive) | 0.684 (inactive) | 0.807 (inactive) | 2.32 (inactive) | -0.501 (inactive) | -0.861 (inactive) | -0.323 | 0.312 | 0.705 (inactive) | 0.273 | -0.211 | -2.42 (inactive) | -0.0768 (inactive) | -0.677 (inactive)
O=C1NC(=O)C2C1C=CC(C(O)c1c(F)cccc1Cl)N2Nc1ccc(Cl)cc1Cl (stereo not drawn) | -3.13 | -14.8 (active) | -2.21 (inactive) | 0.0047 (inactive) | 1.44 (inactive) | -1.12 (inactive) | -0.854 (inactive) | -1.44 (inactive) | -2.2 | 0.482 | 0.831 (inactive) | 0.709 | -0.0027 | -6.24 (inactive) | 1.05 (inactive) | 0.702 (inactive)
COCCOC(=O)N1C(=O)[C@@]2(c3cc(C#Cc4ccc(OC)cc4)ccc31)[C@H](C(=O)Nc1nc3ccccc3s1)[C@H]1C(=O)O[C@H](c3ccccc3)[C@H](c3ccccc3)N1[C@@H]2c1ccc(OCCO)cc1 | -0.635 | 3.03 (inactive) | -0.63 (inactive) | -0.27 (inactive) | 2.32 (inactive) | 3.64 (inactive) | -0.358 (inactive) | -0.486 (inactive) | -0.56 | -0.075 | 0.127 (inactive) | 0.623 | -1.69 | 2.34 (inactive) | 0.0676 (inactive) | 0.0745 (inactive)
